B2AR arrestin – qHTS assay of beta-arrestin-biased ligands of beta2-adrenergic receptor; beta-arrestin recruitment to beta2AR, cell-based reporter; Potency, µM (highest dose often 46.1 µM), for the others: at the top dose activation, hits mostly activators; 330,000 tested, 0.02% active; active means well fitted activation curve with a large enough effect; inconclusive means small, poorly fitted or top-dose-only effect;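 further: potency means the concentration at half of the fitted maximal effect; 0% = DMSO controls and full agonism = EC100 isoproterenol or metaproterenol; nearly all actives have a fitted effect of over 65% in size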
DRD3 agonist – qHTS of D3 Dopamine Receptor Agonist: qHTS; D(3) dopamine receptor (Homo sapiens), P35462; D3R DiscoveRx beta-arrestin cells, luminescence, 90 min; max activation, %; 410,000 tested, 0.58% active; AID 652048, 2013; in the data active means max activation above about 30%; further: 0% is about no effect
Target sequence (P35462 whole entry, looked up): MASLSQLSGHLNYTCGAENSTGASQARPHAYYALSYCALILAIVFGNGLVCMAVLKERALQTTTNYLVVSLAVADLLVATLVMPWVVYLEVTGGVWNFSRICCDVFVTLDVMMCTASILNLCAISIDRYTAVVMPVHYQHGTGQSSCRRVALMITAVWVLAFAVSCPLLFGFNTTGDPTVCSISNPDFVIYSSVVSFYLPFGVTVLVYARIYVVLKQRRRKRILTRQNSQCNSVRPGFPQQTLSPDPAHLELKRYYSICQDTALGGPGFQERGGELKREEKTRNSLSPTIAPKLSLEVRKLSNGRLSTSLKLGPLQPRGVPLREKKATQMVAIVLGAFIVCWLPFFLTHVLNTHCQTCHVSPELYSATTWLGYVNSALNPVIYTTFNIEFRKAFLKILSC
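Cells at 1500/well, incubated overnight, then treated with pinned compounds (dopamine as control) for 90 min at 37 degrees C. DiscoveRx reagent added for 30 - 60 minutes at room temperature; luminescence read.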
TSHR antagonist – Antagonists of the Thyroid Stimulating Hormone Receptor: HTS campaign; Thyrotropin receptor (Homo sapiens), P16473; activity change, negative = inhibition, % at 11.5 µM; 330,000 tested, 0.2% active; AID 504810, 2011; TSHR-expressing cells, TSH-stimulated cAMP HTRF, 2 h; active compounds read low;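 active means activity change below a set negative limit, meaning inhibition stronger than a set level, cut at about -70% in these data; inconclusive means activity change between two set negative limits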; further: on the % scale 0 is the no-effect control and ±100 the full control effect
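Freshly harvested TSHR cells receive pin-tooled compound, then EC80 TSH at 4nM final. After 2 hours at 37 deg C, antibody in lysis buffer and cAMP-d2 are added; 30 minutes at ambient temperature precede the HTRF read.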
D3 antag – qHTS of D3 Dopamine Receptor Antagonist: qHTS; max response, negative = inhibition, %; D3R cells, DiscoveRx beta-arrestin luminescence, antagonist mode; active compounds read low; 360,000 tested, 2.5% active; in the data active means max response below about -50%; inconclusive means no clear call, values can overlap the other calls; further: on the % scale 0 is the no-effect control and ±100 the full control effect
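Cells plated overnight at 1500 cells/well, then exposed to library compounds with dopamine controls for 90 minutes at 37 degrees C. DiscoveRx reagent added for 30–60 minutes at room temperature; luminescence read, quantitative HTS format.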
An asterisk follows results filed as active; ! = not confirmed by another sample. Shown are actives, neighbours in structure and some others; about 2.9% of the full set was active somewhere.

How did CCOC(=O)C(=O)Nc1nnc2n1CCS2 do in these assays?
DRD3 agonist: 3

How did CCOc1ccc(-c2c(C)nn3c(C)c(C(=O)NCCc4ccc(C)cc4)cnc23)cc1OCC do in these assays?
DRD3 agonist: -10

How did O=C(CCN1CCCCC1)c1ccccc1 do in these assays?
B2AR arrestin: 0%; DRD3 agonist: -4; TSHR antagonist: 25; D3 antag: -21

Results for CC1CCN(CCCCOc2ccc(F)cc2)CC1 ?
B2AR arrestin: 0%; DRD3 agonist: -39; TSHR antagonist: -2; D3 antag: -59*

How did COC(=O)c1sc(N2C(=O)c3oc4ccc(C)cc4c(=O)c3C2c2ccc(O)c(OC)c2)nc1C (centres undefined) do in these assays?
DRD3 agonist: -5

How did C/C(=N\NC(=O)c1ccc2c(c1)OCO2)c1ccc(C(=O)O)s1 do in these assays?
B2AR arrestin: 0%; DRD3 agonist: 6; TSHR antagonist: 11; D3 antag: -4

How did CCCCN(C)CCCNC(=O)C1CCN(c2nc3ccc(CC)cc3s2)CC1 do in these assays?
DRD3 agonist: -11

What do the screens show for `CCOc1ccc(-n2ccnc(SCC(=O)NCc3cccc(OC)c3)c2=O)cc1`?
B2AR arrestin: -1%; DRD3 agonist: -17; TSHR antagonist: -3; D3 antag: -60*

How did Cc1c(Br)cccc1NC(=O)C1(C)CCN1Cc1ccccc1OC(F)F (centres undefined) do in these assays?
DRD3 agonist: 3; D3 antag: 39

Results for CCc1cccc(C)c1NC(=O)CN1CCCN(Cc2ccccc2Cl)S1(=O)=O ?
DRD3 agonist: -8

How did Cc1ccc([C@@H]2CC=C(C(=O)O)[C@H](c3ccc(Cl)cc3)N2S(=O)(=O)c2ccc(C)cc2)cc1 do in these assays?
B2AR arrestin: 0%; DRD3 agonist: -18; TSHR antagonist: -6; D3 antag: inconclusive

What do the screens show for `CCSc1nc(-c2ccccc2)nc2c1CCCC2`?
B2AR arrestin: -1%; DRD3 agonist: 12; TSHR antagonist: -7; D3 antag: 1

Results for O=C(NCc1cccc(F)c1)c1cccc2c1C(=O)c1ccc(N3CCOCC3)cc1S2(=O)=O ?
B2AR arrestin: 0%; DRD3 agonist: 56*; TSHR antagonist: -4; D3 antag: 21

How did Cc1ccc(-c2nc3ncccc3o2)cc1NC(=O)c1ccccc1Br do in these assays?
DRD3 agonist: 5

How did CCOC(=O)NC(NCCc1ccccc1)(C(F)(F)F)C(F)(F)F do in these assays?
B2AR arrestin: 0%; DRD3 agonist: 31*; TSHR antagonist: 16; D3 antag: -6

How did COc1cccc2c1Oc1ncccc1N(C(=O)Nc1cccc(Cl)c1)C2 do in these assays?
DRD3 agonist: -5

How did COc1ccc(CNC(C)CCc2ccccc2)cc1 (centres undefined) do in these assays?
B2AR arrestin: 0%; DRD3 agonist: 1; TSHR antagonist: 14; D3 antag: -55*

How did C[C@@H]1CN([C@H](C)CO)C(=O)c2cc(NC(=O)Nc3ccc4c(c3)OCO4)ccc2O[C@H]1CN(C)Cc1ccncc1 do in these assays?
B2AR arrestin: -1%; DRD3 agonist: 32*; TSHR antagonist: -11; D3 antag: 4

Results for Cc1oc(-c2ccccc2F)nc1CN1CCC(C(=O)NCCC2=CCCCC2)CC1 ?
B2AR arrestin: 0%; DRD3 agonist: -2; TSHR antagonist: -5; D3 antag: -57*

Results for COc1ccc(-c2nc3cccc(C)n3c2NCc2ccco2)cc1OC ?
B2AR arrestin: -1%; DRD3 agonist: 6; TSHR antagonist: -8; D3 antag: -52*

Results for Cc1ccc(NCc2cccn2-c2nnc(N3CCC(C(=O)NCc4ccccc4C)CC3)s2)cc1 ?
DRD3 agonist: -10

How did CSc1nc(N)nc2c1ncn2CC(=O)NCc1ccc2[nH]ccc2c1 do in these assays?
B2AR arrestin: 0%; DRD3 agonist: 48*; TSHR antagonist: 2; D3 antag: 13

How did O=C(CN1CCN(C/C=C/c2ccccc2)CC1)NC(=O)NC1CCCCC1 do in these assays?
B2AR arrestin: 0%; DRD3 agonist: -6; TSHR antagonist: 6; D3 antag: -65*

What do the screens show for `CC(=O)NC(c1ccco1)c1ccc2cccnc2c1O` (centres undefined)?
B2AR arrestin: 0%; DRD3 agonist: -6; TSHR antagonist: -6; D3 antag: -62*

How did O=C(CN1CCN(C2CCCCC2)CC1)Nc1ccc(Br)cc1 do in these assays?
B2AR arrestin: 0%; DRD3 agonist: -20; TSHR antagonist: 1; D3 antag: -53*

What do the screens show for `O=C(CCc1ccccc1)NC(NC(=S)Nc1ccc(Br)cc1)C(Cl)(Cl)Cl` (centres undefined)?
B2AR arrestin: 0%; DRD3 agonist: -14; TSHR antagonist: 1; D3 antag: -91*

How did COc1ccc(CN2CCNC(=O)C2CC(=O)NC2CCCCCC2)c(F)c1 (centres undefined) do in these assays?
B2AR arrestin: -1%; DRD3 agonist: -25; TSHR antagonist: 13; D3 antag: -69*

How did CCC(c1nnnn1-c1c(C)cccc1C)N1CCN(CC)CC1 (centres undefined) do in these assays?
DRD3 agonist: 2; D3 antag: 14

Results for Cc1ccccc1Cn1ccn(-c2ccc(F)c(F)c2)c(=O)c1=O ?
DRD3 agonist: 69*

What do the screens show for `OC(c1cccc(CN2CCCCC2)c1)c1ncc(-c2cccc3ccccc23)[nH]1` (centres undefined)?
DRD3 agonist: -18; D3 antag: -54*

How did O=C(NC(c1ccc2ccccc2n1)c1cccs1)C1CCN(Cc2cccc(C(F)(F)F)c2)CC1 (centres undefined) do in these assays?
DRD3 agonist: -24; D3 antag: inconclusive

Results for COc1cccc(CN2CCN(c3ncccn3)CC2)c1 ?
B2AR arrestin: -1%; DRD3 agonist: 35*; TSHR antagonist: 3; D3 antag: -59*

What do the screens show for `COc1cccc(CN2CCCC(C(=O)c3ccc4c(c3)OCO4)C2)c1O` (centres undefined)?
B2AR arrestin: 0%; DRD3 agonist: -23; TSHR antagonist: -9; D3 antag: inconclusive

How did CO[C@@H]1[C@@H](O[C@@H]2O[C@H](C)[C@@H](O[C@H]3C[C@@](C)(O)[C@@H](OC(=O)CC(C)C)[C@H](C)O3)[C@H](N(C)C)[C@H]2O)[C@@H](CC=O)C[C@@H](C)[C@@H](O)/C=C/C=C/C[C@@H](C)OC(=O)C[C@H]1O do in these assays?
DRD3 agonist: 11

How did Cn1cncc1C#Cc1ccc2cc(C(C)(C)O)oc(=O)c2c1 do in these assays?
B2AR arrestin: -2%; DRD3 agonist: 18; TSHR antagonist: -8; D3 antag: 14

Results for Nc1c2c(nc3ccccc13)N(C1CCCCC1)CC2 ?
B2AR arrestin: 0%; DRD3 agonist: 0; TSHR antagonist: 16; D3 antag: -83*

Screening results: PubChem, National Center for Advancing Translational Sciences (NCATS)
